# Laboratory results from PubChem BioAssay.
# Values joined by “and” are separate entries in the source; they are usually repeats but may differ in a detail not shown here. Equal values may be shown once. Active and inactive are the calls of the source. Unless noted, the rule behind the calls is not given here.
# Columns and labels:
# [1] = circadian clock period modulators, cell-based, LOPAC library, luminescence reporter (AID 2774); details: circadian reporter cells, at 7 µM, actives lie on both sides;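 note: values are relative to mean of DMSO wells on each plate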
# [2] = tested on: Hepatitis C virus NS3 helicase; experiment: HCV NS3 helicase inhibitors, primary screen, biochemical, fluorescence polarization, LOPAC1280 library (AID 687035; in the data active = inhibition above about 37%); details: Purified HCV NS3 helicase, Cy5-dT15 ssDNA binding fluorescence polarization; stronger effect = higher value; concentration not given here
# [3] = Cy5 fluorescence quenching or enhancement artefacts, artefact control for HCV NS3 helicase inhibitor project, biochemical, LOPAC1280 (AID 687037); details: Cy5-DNA-NS3h complex fluorescence interference counterscreen
# [4] = tested on: Aerobactin synthetase IucA (Klebsiella pneumoniae, hypervirulent); experiment: IucA enzyme inhibition, biochemical, LOPAC library, absorbance readout (AID 1346212); details: IucA enzyme assay, absorbance (OD) readout; stronger effect = lower value;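 tested at 8 µM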;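 note: 100% = no compound wells and 0% = no enzyme wells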
# [5] = sensitizers of A549 cells to miR-34 induction, primary screen, imaging, A549 dox-inducible miR-34, nuclei and caspase counts (AID 1347080;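 active = compounds whose cell count with miR-34 switched on is under 0.7 times the count with it off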); details: A549 miR-34 inducible, Hoechst nuclei count, 48 h
# [6] = phospholipid biosynthesis inhibitors in animal cells, primary screen, cell-based, LOPAC library, screen 4 (AID 1347384); details: phospholipid biosynthesis inhibition screen, at 10 µM
# [7] = viability rescue of complex I mutant cybrids, primary screen, cell-based, galactose medium, ATP luminescence (AID 1645843;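 active = z-score of at least 1.8 in each of two replicates, scored against plate mean and spread of sample wells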;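 note: positive z means more ATP and so rescue of galactose-driven cybrid death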); details: complex I mutant cybrid cells, 72 h, stronger effect = higher value
# [8] = liver-stage malaria parasite growth inhibition, primary screen, cell-based, HepG2, luciferase luminescence, HepG2 viability (AID 624349; in the data active = parasite load remaining mostly below about 12%, no sharp cut-off; inactive = mostly above about 10%;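 note: 100% = mean of DMSO negative control wells on the same plate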); details: P. berghei liver stage in HepG2, luciferase luminescence, concentration not given here; parasite load remaining: stronger effect = lower value; viability: measured here: HepG2 viability without parasites
# [9] = survival rescue of mitochondrial mutant cells in low glucose, primary screen, MELAS cybrids, Rieske KO mouse fibroblasts, CellTiter-Glo (AID 1508586;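 active = mean z-score across replicates of 1.96 or higher in either the MELAS or the Rieske mutant cell line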;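 note: z relative to plate mean and SD of compound and empty wells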)
# [10] = hESC survival regulators, cell-based (AID 493140); details: human embryonic stem cell survival screen; stronger effect = higher value;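 note: cells exposed to compounds for four days before counting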
# [11] = measured here: relative caspase fold change +Dox/-Dox
# [12] = measured here: total cells with miR-34 induction, stronger effect = lower value
# [13] = measured here: total cells without miR-34 induction
SMILES,period change [1],inhibition [2],fluorescence ratio (interference) [3],remaining activity [4],fold change ([5]; stronger effect = lower value),"fold change [5, 11]","cell count [5, 12]","cell count [5, 13]",outcome [6],z-score [7],"fold change ([5]; stronger effect = lower value, cell number ratio, induced over uninduced)",parasite load remaining [8],viability [8],"z-score ([9]; MELAS cybrid survival, CellTiter-Glo 48 h, stronger effect = higher value)","z-score ([9]; Rieske KO mouse fibroblast survival, CellTiter-Glo 72 h)",survival [10]
NC(=O)CI,-0.03 h (inactive),-1% (inactive),1.1 (inactive),124% (inactive),1.11 (inactive),1.73,3640,3270,inactive,-1 (inactive),,,,,,
Ic1ccccc1CNC1C2CCN(CC2)C1C(c1ccccc1)c1ccccc1 (centres undefined),0.145 h (inactive),-8% (inactive),0.9 (inactive),98.2% (inactive),0.485 (active),0.281,329,679,inactive,-1.29 (inactive),,,,,,
Clc1cc(I)cc(Cl)c1NC1=NCCN1,0.11 h (inactive),-6% (inactive),0.9 (inactive),117% (inactive),1.15 (inactive),1.05,11200,9770,inactive,0.175 (inactive),,,,,,
CCCn1c(=O)c2[nH]c(C3CCCC3)nc2n(CCCOC(=O)c2ccc(S(=O)(=O)F)cc2)c1=O,-0.07 h (inactive),-3% (inactive),1 (inactive),102% (inactive),0.972 (inactive),1.12,6100,6280,inactive,-0.865 (inactive),,,,,,
O=S1(=O)N(CCN2CC=C(c3c[nH]c4cc(F)ccc34)CC2)c2cccc3c2N1CCC3,0.13 h (inactive),0% (inactive),1 (inactive),123% (inactive),1.01 (inactive),0.783,5470,5400,inactive,-1.29 (inactive),,,,,,
Cn1cnc(CCN)c1,-0.12 h (inactive),-3% (inactive),1 (inactive),125% (inactive),1.08 (inactive),1.18,11400,10500,inactive,0.51 (inactive),,,,,,
C[N+]1(C)C2CCC1CC(OC(=O)c1c[nH]c3ccccc13)C2 (centres undefined),-0.255 h (inactive),0% (inactive),1 (inactive),94.3% (inactive),0.939 (inactive),1.36,9240,9840,inactive,0.4 (inactive),,,,,,
CCCN1CC[C@@H]2c3cc(O)ccc3CC[C@@H]21,-0.045 h (inactive),-4% (inactive),0.9 (inactive),105% (inactive),1.1 (inactive),0.654,11000,10000,inactive,0.605 (inactive),,,,,,
CCCN(CCC)[C@H]1CCc2c(F)ccc(O)c2C1,-0.075 h (inactive),-4% (inactive),1 (inactive),115% (inactive),1.05 (inactive),1.11,10100,9610,inactive,-0.33 (inactive),,,,,,
c1ccc2c(N3CCNCC3)cccc2c1,0.19 h (inactive),-1% (inactive),1 (inactive),77.2% (inactive),0.966 (inactive),1.06,8750,9060,inactive,-0.255 (inactive),,,,,,
CCCN1CCC[C@@H](c2cccc(O)c2)C1,0.11 h (inactive),-3% (inactive),1 (inactive),106% (inactive),0.956 (inactive),0.986,9850,10300,inactive,0.185 (inactive),,,,,,
O=[N+]([O-])c1ccc2nc(N3CCNCC3)ccc2c1,-0.09 h (inactive),-1% (inactive),1 (inactive),117% (inactive),1.07 (inactive),1.56,8660,8090,inactive,-1.12 (inactive),,,,,,
CC(=O)NBr,0.03 h (inactive),-1% (inactive),0.9 (inactive),100% (inactive),1.03 (inactive),2.31,10500,10100,inactive,0.61 (inactive),,,,,,
CN1CCc2cc(O)cc3c2[C@H]1Cc1ccc(O)c(O)c1-3,0.03 h (inactive),-2% (inactive),1 (inactive),101% (inactive),1.01 (inactive),1.15,9530,9390,inactive,-1.03 (inactive),,,,,,
CCCN(CCC)CCc1ccc(O)c(O)c1,-0.225 h (inactive),0% (inactive),1 (inactive),95.7% (inactive),0.99 (inactive),0.931,10100,10200,inactive,0.465 (inactive),,,,,,
CC(N)[C@H](O)c1ccc(O)c(O)c1 (some centres undefined),-0.05 h (inactive),0% (inactive),1 (inactive),122% (inactive),0.943 (inactive),1.34,10200,10800,inactive,-0.925 (inactive),,,,,,
COc1ccc2c(c1O)-c1cccc3c1[C@@H](C2)N(C)CC3,-0.1 h (inactive),-4% (inactive),1 (inactive),102% (inactive),0.958 (inactive),1.07,7690,8030,inactive,-0.76 (inactive),,,,,,
Oc1ccc2c3c1O[C@H]1c4oc5ccccc5c4C[C@@]4(O)C(C2)N(CC2CC2)CCC314 (some centres undefined),0.13 h (inactive),-1% (inactive),1 (inactive),97.5% (inactive),1.1 (inactive),0.785,10600,9610,inactive,-0.595 (inactive),,,,,,

SMILES,period change [1],inhibition [2],fluorescence ratio (interference) [3],remaining activity [4],fold change ([5]; stronger effect = lower value),"fold change [5, 11]","cell count [5, 12]","cell count [5, 13]",outcome [6],z-score [7],"fold change ([5]; stronger effect = lower value, cell number ratio, induced over uninduced)",parasite load remaining [8],viability [8],"z-score ([9]; MELAS cybrid survival, CellTiter-Glo 48 h, stronger effect = higher value)","z-score ([9]; Rieske KO mouse fibroblast survival, CellTiter-Glo 72 h)",survival [10]
OCc1cnc[nH]1,0.065 h (inactive),0% (inactive),1 (inactive),102% (inactive),0.96 (inactive),1.56,10400,10800,inactive,0.255 (inactive),,,,,,
CCCN1CCc2cc(O)cc3c2[C@H]1Cc1ccc(O)c(O)c1-3,0.415 h (inactive),1% (inactive),1 (inactive),99.8% (inactive),0.922 (inactive),1.32,9400,10200,inactive,-0.965 (inactive),,,,,,
NC(N)=Nc1ccc2[nH]c3c(c2c1)C[C@@]1(O)[C@H]2Cc4ccc(O)c5c4[C@@]1(CCN2CC1CC1)[C@H]3O5,-0.11 h (inactive),-6% (inactive),0.9 (inactive),86.3% (inactive),1.08 (inactive),0.809,9750,9000,inactive,-0.92 (inactive),,,,,,
NNC(N)=O,-0.03 h (inactive),-3% (inactive),1 (inactive),102% (inactive),0.944 (inactive),0.77,10400,11000,inactive,0.4 (inactive),,,,,,
NCC(CP(=O)(O)O)c1ccc(Cl)cc1 (centres undefined),0.02 h (inactive),-1% (inactive),1 (inactive),107% (inactive),1 (inactive),1.21,9470,9430,inactive,0.615 (inactive),,,,,,
NCC(O)c1cc(O)c(O)cc1F (centres undefined),-0.105 h (inactive),1% (inactive),0.9 (inactive),110% (inactive),1.02 (inactive),1.46,10300,10200,inactive,-1.47 (inactive),,,,,,
C[N+]1(C)C2CC(OC(=O)[C@H](CO)c3ccccc3)CC1C1OC12 (some centres undefined),-0.095 hour (inactive) and 0.155 hour (inactive),-1% (inactive) and 0% (inactive),1 (inactive),96.4% (inactive),0.984 (inactive) and 1.04 (inactive),0.938 and 1.11,10100 and 9050,10300 and 8720,,0.475 (inactive) and 0.45 (inactive),,,,,,
C[C@H](Cc1ccc2c(c1)OC(C(=O)O)(C(=O)O)O2)NC[C@H](O)c1cccc(Cl)c1,0.1 h (inactive),-3% (inactive),1 (inactive),117% (inactive),,1.78,10500,10300,,0.755 (inactive),1.02 (inactive),,,,,
CC(=O)OCC1=C(C(=O)[O-])N2C(=O)[C@@H](NC(=O)CCC[C@@H](N)C(=O)[O-])[C@H]2SC1.[Zn+2],-0.01 h (inactive),0% (inactive),0.9 (inactive),102% (inactive),1.04 (inactive),1.44,10400,10000,,-0.275 (inactive),,,,,,
Oc1ccc2c3c1O[C@H]1c4[nH]c5ccccc5c4C[C@@]4(O)[C@@H](C2)N(CC2CC2)CC[C@]314,,,,108% (inactive),0.934 (inactive),1.1,8700,9320,,-0.405 (inactive),,47.8% (inactive),98.5%,0.24 (inactive),0.662,
COC(=O)c1cc2c(cn1)[nH]c1ccccc12,0.035 h (inactive),,,104% (inactive),,,,,,,,,,,,
Cc1cc([C@@H]2CCCN2C)on1,,-6% (inactive),1 (inactive),91.6% (inactive),0.924 (inactive),1.47,9420,10200,inactive,0.41 (inactive),,,,,,
N#CC(C#N)=Cc1cc(O)c(O)c(O)c1,-0.035 h (inactive),,,109% (inactive),,,,,,,,,,,,61.5 (inactive)
O=[N+]([O-])/C=C/c1ccc2c(c1)OCO2,,-1% (inactive),1 (inactive),107% (inactive),1.45 (inactive),0.546,2000,1380,inactive,-0.995 (inactive),,42.5% (inactive),65.7%,,,
COc1cc(C=C(C#N)C#N)cc(O)c1O,-0.12 h (inactive),,,117% (inactive),,,,,,,,,,,,
CC12CCC3C(CCC4=C(O)C(=O)CCC43C)C1CCC2=O (centres undefined),-0.08 h (inactive),-3% (inactive),1 (inactive),113% (inactive),,,,,,,,,,,,
Clc1ccc(C(c2ccc(Cl)cc2)n2cc[n+](CC(OCc3ccc(Cl)cc3Cl)c3ccc(Cl)cc3Cl)c2)cc1 (centres undefined),-0.26 h (inactive),-3% (inactive),0.9 (inactive),106% (inactive),0.883 (inactive),1.87,1420,1610,,-1.52 (inactive),,,,,,
C[C@H]1OC[C@@H](C[N+](C)(C)C)O1,-0.07 h (inactive),,,81.5% (inactive),,,,,,,,,,,,
